In paper PMC4336329 (PLoS ONE, 2015):
Out of some 310,000 compounds screened, about 14,000 (4.5%) showed an effect of 50% or more. The effect is printed as a negative number. The full list was thinned out, with strong results kept by preference.

These compounds were tested against human ether-à-go-go-related gene (hERG) potassium channel (human, UniProt Q12809) (assay: primary screen, population patch clamp on CHO cells stably expressing hERG; higher = less effect of the substance).
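Further: peak tail current of the secondary pulse compared with the same well before compound.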

Chain of human ether-à-go-go-related gene (hERG) potassium channel (Q12809 whole entry, looked up): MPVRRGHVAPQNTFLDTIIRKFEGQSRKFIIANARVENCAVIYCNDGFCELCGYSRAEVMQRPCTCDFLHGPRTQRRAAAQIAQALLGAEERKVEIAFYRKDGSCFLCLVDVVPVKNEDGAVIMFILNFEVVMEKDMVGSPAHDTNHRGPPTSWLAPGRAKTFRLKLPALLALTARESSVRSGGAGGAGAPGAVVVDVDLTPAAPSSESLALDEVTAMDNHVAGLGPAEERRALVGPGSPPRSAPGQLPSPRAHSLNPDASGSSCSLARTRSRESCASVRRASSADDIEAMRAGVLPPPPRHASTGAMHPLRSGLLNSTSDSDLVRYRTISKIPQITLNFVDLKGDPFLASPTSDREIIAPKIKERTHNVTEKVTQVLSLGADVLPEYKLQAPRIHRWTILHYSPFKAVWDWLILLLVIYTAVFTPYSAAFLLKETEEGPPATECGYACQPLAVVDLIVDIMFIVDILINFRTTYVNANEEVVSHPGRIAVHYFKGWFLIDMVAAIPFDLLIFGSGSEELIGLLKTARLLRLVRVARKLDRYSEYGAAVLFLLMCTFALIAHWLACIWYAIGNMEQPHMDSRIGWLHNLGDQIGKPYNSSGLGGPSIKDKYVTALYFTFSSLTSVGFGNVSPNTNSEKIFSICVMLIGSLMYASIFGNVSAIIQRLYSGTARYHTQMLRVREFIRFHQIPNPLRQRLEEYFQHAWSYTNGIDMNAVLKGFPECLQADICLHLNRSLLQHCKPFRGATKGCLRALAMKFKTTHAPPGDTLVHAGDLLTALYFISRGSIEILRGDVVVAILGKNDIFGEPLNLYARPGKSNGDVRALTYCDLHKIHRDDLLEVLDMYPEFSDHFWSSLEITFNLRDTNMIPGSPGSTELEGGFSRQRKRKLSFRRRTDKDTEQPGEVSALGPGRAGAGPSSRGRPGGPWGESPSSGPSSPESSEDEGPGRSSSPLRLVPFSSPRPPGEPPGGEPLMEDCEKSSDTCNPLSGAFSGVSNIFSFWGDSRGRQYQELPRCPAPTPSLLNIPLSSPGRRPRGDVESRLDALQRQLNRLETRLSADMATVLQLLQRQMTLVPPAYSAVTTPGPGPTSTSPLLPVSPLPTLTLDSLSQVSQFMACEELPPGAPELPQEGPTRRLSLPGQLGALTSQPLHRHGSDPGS

SMILES | hERG current change (%, negative = inhibition) at 10uM
CCN(CC)S(=O)(=O)c1ccc2c(c1)nc(SCC(=O)N1CCOCC1)n2-c1ccccc1OC | -31.1%
Cc1cc(NCc2ccco2)nc(N2CCC(C(=O)NC3CCCCC3)CC2)n1 | -71.1%
CC(C)(O)C#Cc1ccc(C(=O)N2CCN(c3ccc(Cl)cc3)CC2)cc1 | -9.19%
COc1ccc(OCc2cc(C(=O)NCC(C)Oc3cccnc3)no2)c(Cl)c1 (stereo not shown) | -52.6%
O=C(Nc1ccccc1)c1cc(S(=O)(=O)N2CCCCC2)ccc1N1CCOCC1 | 1.08%
O=C(O)COCC(=O)N1CCc2c([nH]c3ccccc23)C1C(F)(F)F (stereo not shown) | 2.14%
COc1ccccc1N1CCN(C(=O)c2c(-c3ccccc3Cl)noc2C)CC1 | -51.2%
Cc1cc(NC(=O)c2cc(-c3ccccc3Cl)nc3ccccc23)no1 | -0.229%
O=[N+]([O-])CC(=Nc1ccc(F)cc1)N/N=C\c1oc(O)c2ccccc12 | -0.338%
Cc1cc(C)nc(NS(=O)(=O)c2ccc(N/C=C/C(=O)c3ccc(Cl)c(Cl)c3)cc2)n1 | 25.6%
CCN1C(=NCCCCO)N[C@@H](c2cccc(C(F)(F)F)c2)C(C(=O)OC)=C1C | 5.89%
COc1ccccc1NC(=O)N1CCCC1C(=O)NCc1cccs1 (stereo not shown) | 0.509%
Cc1cc(OCC(=O)Nc2cnn(CCCC(=O)O)c2)ccc1Cl | 18%
CCOC(=O)C1CCCN(C(=O)C(=O)Nc2ccc3nc4n(c(=O)c3c2)CCCCC4)C1 (stereo not shown) | -1.21%
COCCn1c(SCC(=O)Nc2ccc(Cl)cn2)nc2ccccc21 | -32.1%
Fc1ccccc1N1CCN(Cc2nc(-c3ccccc3)no2)CC1 | -6.65%
O=C(/C=C/c1ccco1)NC(=S)Nc1ccc(O)c(-c2nc3ccccc3s2)c1 | 13.2%
CCCCN(Cc1ccccc1)C1CCN(CCc2ccccc2)CC1 | -72.2%
O=C(NCc1ccco1)c1ccccc1NC(=O)C1CC(=O)N(c2ccc(Cl)cc2)C1 (stereo not shown) | -78.4%
COc1ccc(OCC(=O)Nc2ccc3c(c2)n(C)c(=O)n3C)cc1 | -3.51%
S=C1NCCNC(=S)NCCOCCOCCOCCN1 | 15.2%
Cn1cnnc1-c1cccc(NS(=O)(=O)c2ccc(N3CCCC3=O)cc2)c1 | 9.92%
Cl.Cn1nnnc1SCCNCc1ccccc1OCc1ccc(Cl)cc1 | -53.4%

SMILES | hERG current change (%, negative = inhibition) at 10uM
CN1C(=O)C(=Cc2ccc(N3CCOCC3)c([N+](=O)[O-])c2)C(=O)N(C)C1=O | 11.4%
COc1ccc(NCc2nnc(SCC(=O)Nc3ccc(OC)cc3)n2C)cc1 | -62.3%
COc1ccc(S(=O)(=O)N(CC(=O)NCc2cccnc2)c2ccc(F)cc2)cc1OC | 4.62%
O=c1c2c(-c3cccs3)csc2ncn1-c1ccccc1 | -28.3%
CNC(=O)CSc1nnc(-c2ccco2)n1-c1cccc(OC)c1 | -0.723%
CCC(=O)c1cn(Cc2ccc(C#N)cc2)c2ccccc12 | -71.8%
Cc1cc(C)cc(NC(=S)N(CCN2CCCCC2)Cc2ccco2)c1 | -74.4%
COc1ccc(N2C(=NC(=O)C3CCCO3)SC3CS(=O)(=O)CC32)cc1 (stereo not shown) | 5.78%
N#Cc1cccc(NC(=O)CSc2nnc(C3CC3)n2C2CC2)c1 | -52.4%
COc1ccc(OCC(O)Cn2c(=N)n(CCN3CCOCC3)c3ccccc32)cc1.Cl (stereo not shown) | -34.7%
COc1ccc(CC(=O)Nc2cc(C)on2)cc1OC | 2.2%
COc1ccccc1CNc1ncccn1.O=C(O)C(=O)O | 23.6%
CN(C)CCNC(=O)C(=O)Nc1ccc2c(c1)N(S(=O)(=O)c1cccs1)CCC2 | -2.98%
CC(C)Sc1nnc(-c2c[nH]c3ccccc23)n1C | 1.3%
COc1ccc(CCN2CNc3c(c(=O)n(C)c(=O)n3C)C2)cc1 | -17.5%
COc1ccc(Cc2noc(CN3CCNC(=O)CC3)n2)cc1OC | 6.36%
Cc1cccc(C(=O)N2CCCC(Nc3ccc(C(C)C)cc3)C2)n1 (stereo not shown) | 0.95%
CCc1cc2c(N3CCN(c4ccccc4)CC3)ncnc2s1 | -43.5%
CSc1ccc(/C=C/C(=O)c2ccc(NC(=O)Cc3ccccc3)cc2)cc1 | -4.59%
O=C(C[n+]1ccc(/C=N/O)cc1)N(Cc1ccccc1)Cc1ccccc1.[Cl-] | 0.798%
CCn1c(=O)cc(OCC(=O)NC(C)c2ccc3c(c2)OCCO3)c2ccccc21 (stereo not shown) | -4.48%
COc1ccc(-c2cc3nc(C)c(CCC(=O)N4CCN(c5ccccn5)CC4)c(C)n3n2)c(OC)c1 | -36%
c1ccc(-c2ccc(CN3C[C@@H]4C(c5ccccc5)C5(c6ccccc6)CC4(C5)[C@H]3c3ccccc3)cc2)cc1 (stereo partly shown) | -5.02%
